According to ChEMBL document CHEMBL1961873, “Compounds: GSK PKIS; Assays: Nanosyn kinase panel” (2012):

Assays:
[1] = molecular target: Serine/threonine-protein kinase PAK 6 (Homo sapiens) (UniProt Q9NQU5); conditions: at 1 µM;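 also: values are mean percent inhibition of PAK6 kinase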
[2] = test system: Tyrosine-protein kinase ABL1 (Homo sapiens), P00519 [E255K]; conditions: at 0.1 µM
[3] = test system: Tyrosine-protein kinase ABL1 (Homo sapiens), P00519 [E255K]; conditions: at 1 µM
[4] = test system: Tyrosine-protein kinase ABL1 (Homo sapiens), P00519 [H396P]; conditions: at 0.1 µM
[5] = test system: Tyrosine-protein kinase ABL1 (Homo sapiens), P00519 [H396P]; conditions: at 1 µM
[6] = test system: Tyrosine-protein kinase ABL1 (Homo sapiens), P00519 [M351T]; conditions: at 0.1 µM
[7] = test system: Tyrosine-protein kinase ABL1 (Homo sapiens), P00519 [M351T]; conditions: at 1 µM
[8] = test system: Tyrosine-protein kinase ABL1 (Homo sapiens), P00519 [Q252H]; conditions: at 0.1 µM
[9] = test system: Tyrosine-protein kinase ABL1 (Homo sapiens), P00519 [Q252H]; conditions: at 1 µM
[10] = test system: Tyrosine-protein kinase ABL1 (Homo sapiens), P00519 [T315I]; conditions: at 0.1 µM

Chain of Serine/threonine-protein kinase PAK 6 (Homo sapiens) (Q9NQU5 whole entry, looked up): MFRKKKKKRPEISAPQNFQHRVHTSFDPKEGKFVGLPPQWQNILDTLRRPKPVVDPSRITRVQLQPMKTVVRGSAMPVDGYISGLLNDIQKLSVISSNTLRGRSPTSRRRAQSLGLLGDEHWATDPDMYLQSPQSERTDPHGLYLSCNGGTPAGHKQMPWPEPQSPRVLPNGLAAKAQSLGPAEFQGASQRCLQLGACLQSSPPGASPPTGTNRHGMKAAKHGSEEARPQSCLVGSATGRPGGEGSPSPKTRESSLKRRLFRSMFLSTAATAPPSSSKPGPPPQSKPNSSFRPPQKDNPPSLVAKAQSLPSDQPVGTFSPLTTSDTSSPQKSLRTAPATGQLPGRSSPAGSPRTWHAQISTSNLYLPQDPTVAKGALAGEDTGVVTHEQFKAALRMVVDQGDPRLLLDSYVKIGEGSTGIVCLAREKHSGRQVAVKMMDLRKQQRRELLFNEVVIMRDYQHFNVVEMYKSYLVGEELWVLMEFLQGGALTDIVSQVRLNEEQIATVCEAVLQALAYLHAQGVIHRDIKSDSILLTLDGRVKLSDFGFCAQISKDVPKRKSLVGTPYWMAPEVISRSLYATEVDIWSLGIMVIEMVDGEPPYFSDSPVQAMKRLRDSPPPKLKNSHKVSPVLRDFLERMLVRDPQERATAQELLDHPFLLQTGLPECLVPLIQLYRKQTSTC

| Compound | inhibition [1] [%] | inhibition [2] [%] | inhibition [3] [%] | inhibition [4] [%] | inhibition [5] [%] | inhibition [6] [%] | inhibition [7] [%] | inhibition [8] [%] | inhibition [9] [%] | inhibition [10] [%] |
| --- | --- | --- | --- | --- | --- | --- | --- | --- | --- | --- |
| Cc1ccc2c(-c3ccnc(Nc4cccc(C(F)(F)F)c4)n3)c(-c3ccccc3)nn2n1 | -8.69 | 3.52 | 19.7 | 11.3 | 44.8 | 24.1 | 68.2 | 24.2 | 69.1 | 6.16 |
| Cc1ccc(C(=O)NC2CC2)cc1-c1ccc2[nH]ncc2c1 | -8.86 | -0.87 | -0.81 | -1.68 | 1.02 | 1.39 | 2.89 | -1.32 | 2.09 | -2.71 |
| CCn1c(-c2nonc2N)nc2c(C#CC(C)(C)O)nc(OCCNC)cc21 | 1.16 | 2.13 | 2.96 | 3.72 | 4.85 | 1.62 | 3.61 | 3.81 | 4.6 | 1.77 |
| Cc1ccc(NC(=O)CC2CC2)cc1-c1ccc(C(=O)NCC2CC2)cc1 | 1.56 | 4.24 | 5.26 | 6.77 | 3.96 | 4.32 | 3.09 | 6.39 | 4.54 | 2.14 |
| Nc1nccc(C#Cc2cncnc2Nc2ccc(OCc3cccc(F)c3)c(Cl)c2)n1 | 1.07 | 3.67 | 3.58 | 3.32 | 2.76 | 1.11 | 0.59 | 2.18 | 0.52 | 2.46 |
| COc1cc2ncn(-c3cc(OCc4ccccc4S(C)(=O)=O)c(C#N)s3)c2cc1OC | 9.78 | 9.96 | 46.7 | 12.2 | 49.5 | 9.97 | 49.6 | 10 | 43.9 | 6.41 |
| Cc1ccc(O)cc1Nc1ccnc2ccc(S(C)(=O)=O)cc12 | 4.09 | 94.4 | 95.8 | 94.8 | 96.4 | 90.6 | 94.3 | 93 | 96.3 | 3.68 |
| OCc1ccc(-c2nc(-c3ccccn3)c(-c3ccc4c(c3)OCO4)[nH]2)cc1 | 5.51 | 4 | 3.72 | 2.95 | 3.25 | 1.06 | 2.45 | 3.06 | 3.19 | 1.99 |
| COc1cc2ncnc(Nc3ccc(C)c(O)c3)c2cc1OC | 0.34 | 42.3 | 85.8 | 48.1 | 87.4 | 42.5 | 84.5 | 41.1 | 81.8 | 16.5 |
| Oc1cccc(-c2nc(-c3ccccc3)[nH]c2-c2ccncc2)c1 | 2.02 | 6.54 | 26.7 | 9.87 | 36.6 | 8.39 | 31.3 | 7.9 | 27 | 3.52 |
| CN(C)C(=O)O[C@@H]1CN[C@@H](C#Cc2cc3ncnc(Nc4ccc(OCc5cccc(F)c5)c(Cl)c4)c3s2)C1 | -6.9 | -0.68 | 2.16 | -0.68 | -1.23 | -1.17 | 0.01 | 2.52 | 2.17 | -0.5 |
| Cc1ccc2c(c1)/C(=N/Nc1ccc(S(N)(=O)=O)cc1)C(=O)N2 | -8.53 | 0.74 | 3.57 | -0.31 | 5.97 | 0.64 | 8.33 | 1.64 | 7.52 | 1.43 |
| COc1cc(Nc2nccc(-c3cnn4ncccc34)n2)cc(OC)c1 | -1.82 | 6.96 | 46 | 11.9 | 59.5 | 13.7 | 63.4 | 18 | 68.6 | 5.15 |
| CCCN1CCCC(c2ccc(Nc3nc(Nc4cc(F)ccc4C(N)=O)c4cc[nH]c4n3)c(OC)c2)C1 (configuration not stated) | -5.69 | 3.9 | 5.75 | 5.07 | 4.96 | 1.54 | 5.35 | 4.96 | 7.24 | 4.52 |
| O=C1Nc2ccc(-c3cccnc3)cc2C1=Cc1cc(Br)c(O)c(Br)c1 | 7.69 | 3.78 | 8.72 | 3.44 | 7.14 | 4.37 | 6.55 | 2.79 | 7.71 | 2.69 |
| CS(=O)(=O)CCNCc1nc(-c2ccc3ncnc(Nc4ccc(OCc5cccc(C(F)(F)F)c5)cc4)c3c2)cs1 | -5.71 | 0.56 | 1.8 | 2.03 | 2.31 | 1.36 | 1.22 | 1.8 | 1.75 | 0.33 |
| ON=C1CCc2cc(-c3nc(C4CCNCC4)[nH]c3-c3ccncc3)ccc21 | 0 | -0.03 | 0.64 | 0.53 | 2.54 | 0.36 | 1.06 | 1.13 | 2.38 | 1.29 |

| Compound | inhibition [1] [%] | inhibition [2] [%] | inhibition [3] [%] | inhibition [4] [%] | inhibition [5] [%] | inhibition [6] [%] | inhibition [7] [%] | inhibition [8] [%] | inhibition [9] [%] | inhibition [10] [%] |
| --- | --- | --- | --- | --- | --- | --- | --- | --- | --- | --- |
| CN(C)c1cc2c(Nc3ccc4c(cnn4Cc4ccccc4)c3)ncnc2cn1 | -3.27 | 1.1 | 1.85 | 0.57 | 0.96 | -0.53 | 1.01 | 0.79 | 3.55 | -1.13 |
| NS(=O)(=O)c1ccc(Nc2cc(-c3cccc(O)c3)n[nH]2)cc1 | -5.13 | 4.46 | 7.4 | 5.03 | 5.99 | 4.35 | 4.29 | 5.44 | 5.74 | 4.08 |
| CN(C)CCCn1c(-c2nonc2N)nc2cnccc21 | -2.15 | 3.28 | 4.1 | 2.64 | 1.22 | 1.53 | 3.51 | 3.76 | 2.62 | 2.51 |
| NS(=O)(=O)c1ccc(-c2cc3ccncc3cc2OCc2ccccc2)cc1 | 4.76 | 2.82 | 3.92 | 4.66 | 6.67 | 3.16 | 4.42 | 4.84 | 4.61 | 1.65 |
| [O-][S+]1CCN(Cc2ccc(-c3ccc4ncnc(Nc5ccc(OCc6ccccc6)c(Cl)c5)c4c3)o2)CC1 | -2.46 | 1.62 | 1.35 | 1.53 | 2.74 | 0.68 | 2.75 | 2.06 | 3.61 | 0.16 |
| O=C(Nc1ccc(Oc2ccc3[nH]c(NC(=O)c4ccco4)nc3c2)cc1)Nc1cc(C(F)(F)F)ccc1F | 6.45 | 15.2 | 67.1 | 60.1 | 92 | 72.4 | 93.2 | 68.6 | 91.6 | 76.3 |
| N#Cc1cccc(Nc2nccc(-c3cnn4ncccc34)n2)c1 | -4.67 | 7.52 | 33 | 13.6 | 51.8 | 16.2 | 60.8 | 15.2 | 57 | 8.12 |
| CN(C)C(=O)O[C@H]1CN[C@H](C#Cc2cc3ncnc(Nc4ccc(OCc5cccc(F)c5)c(Cl)c4)c3s2)C1 | 7.18 | 2 | 3.31 | 2.06 | -0.36 | 0.95 | 0.49 | 4.6 | 3.58 | 2.75 |
| COc1ccc2ncnc(Nc3ccc(OCc4ccccc4)cc3)c2c1 |  | 1.91 | 2.75 | 1.73 | 4.61 | -1.29 | 2.67 | 0.25 | 4.68 | 0.02 |
| CC(C)c1ccc(Nc2nccc(-c3cnn4ncccc34)n2)cc1 | 2.84 | 1.9 | 4.45 | 3.09 | 8.88 | 1.81 | 10.2 | 2.85 | 11.6 | 2.34 |
| Nc1nccc(-c2c(-c3ccc(F)cc3)ncn2CCCN2CCOCC2)n1 |  | 3.15 | 4.81 | 2.47 | 4.57 | 0.51 | 3.75 | 2.53 | 6.74 | 2.38 |
| O=C1Nc2ccccc2/C1=C/Nc1ccc2[nH]c(=O)[nH]c2c1 | -6.29 | 7.84 | 15 | 7.55 | 23.4 | 4.2 | 24.6 | 8.42 | 26 | 4.38 |
| Nc1nccc(-c2c(-c3ccc(F)cc3)nn3cc(C(F)(F)F)ccc23)n1 | 5.02 | -2.06 | -1.18 | 0.65 | -0.33 | 1.15 | 1.14 | 1.06 | 0.27 | 0.42 |
| COc1cc(/C=N/Nc2ncnc3c2cnn3C(C)C)ccc1O |  | 21.7 | 71 | 34.7 | 80.7 | 34.7 | 80.5 | 35.4 | 81.6 | 9.92 |
| CS(=O)(=O)Nc1cccc(-c2ccc3c(NC(=O)C4CC4)n[nH]c3c2)c1 | -4.78 | 1.67 | 7 | 2.46 | 16.8 | 3.14 | 16 | 0.49 | 7.01 | 3.71 |
| Cc1nc(-c2ccccc2)n2nc(NCCCN3CCOCC3)ncc12 | -7.1 | 0.22 | 2.36 | 2.5 | 4.26 | -1.13 | 0.73 | 3.04 | 3.3 | 2.3 |
| COc1cc2ncnc(Nc3ccc4c(cnn4Cc4ccccc4)c3)c2cc1OC | -6 | 2.21 | 2.28 | 2.93 | 6.16 | 0.94 | 3.26 | 2.63 | 7.1 | 2.91 |
